From the supplement of paper PMC7156485

Tested on: HCC1569
Assay: H1.0 immunofluorescence intensity relative to DMSO (% of DMSO); higher = stronger H1.0 induction, active = 140 or more
Details: concentration: 10 µM; 24 h
Outline: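 HCC1569 and TDF cells were seeded at 800 per well in 384-well plates in RPMI with 10% FBS and treated with compounds at 10 µM for 24 h at 37 °C, in triplicate. After fixation in 3.7% formaldehyde, cells were stained with a rabbit anti-H1.0 antibody, an AlexaFluor 647 secondary and DAPI, and six fields per well were imaged at ×10. H1.0 nuclear intensity or cell number is given as percent of the plate control, using the median of replicates, with HCC1569 values smoothed for positional effects.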
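Also: TDF is a line of transformed human dermal fibroblasts of mesenchymal origin.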

SMILES	H1.0 immunofluorescence intensity
CC(C)C1C(=O)OC2CCN3CC=C(COC(=O)C(C)(O)C1(C)O)C23 (stereo not given) [Trichodesmine]	89.8 (inactive)
CC(O)(CS(=O)(=O)c1ccc(F)cc1)C(=O)Nc1ccc(C#N)c(C(F)(F)F)c1 (stereo not given) [Bicalutamide]	98.8 (inactive)
Br.CC(Cc1ccc(O)cc1)NCC(O)c1cc(O)cc(O)c1 (stereo not given) [Fenoterol hydrobromide]	112 (inactive)
NC(Cn1oc(=O)[nH]c1=O)C(=O)O (single isomer, unassigned; (+)) [(+)-Quisqualic acid]	103 (inactive)
COc1ccc2c(c1OC)C(=O)OC2C1c2cc3c(cc2CCN1C)OCO3 (single isomer, unassigned; (+)) [(+)-Hydrastine]	89.2 (inactive)
CNc1ccc2oc(CC3OC4(CCC3C)OC(C(C)C(=O)c3ccc[nH]3)C(C)CC4C)nc2c1C(=O)O (stereo not given) [Calcimycin]	128 (inactive)
CCC=CCC(C=CC=CCC=CCC=CCCCC(=O)O)OO (stereo not given)	102 (inactive)
Cl.Cl.Clc1ccc(N2CC3CCC(C2)N3)nn1	95.7 (inactive)
Nc1ncnc2c1ncn2C1OC(COP(=O)(O)CP(=O)(O)OP(=O)([O-])[O-])C(O)C1O.[Li+].[Li+] (stereo not drawn) [alpha,beta-Methylene adenosine 5'-triphosphate dilithium]	96.4 (inactive)
Cc1cc2c(C(C)C)c(O)c(O)c(C=O)c2c(O)c1-c1c(C)cc2c(C(C)C)c(O)c(O)c(C=O)c2c1O [Gossypol]	103 (inactive)
